Test results reported in PubChem BioAssay.
Calls of active or inactive are those of the source. Unless noted, the rule behind the calls is not given here.

Tests used:
[1] = compound effects on lung adenocarcinoma cell viability – A549, calcein-AM fluorescence, 48 h, basal, profiling panel (AID 1162); conditions: higher = more signal; note: test concentration not given here
[2] = compound effects on differentiated 3T3-L1 adipocyte viability – cell-based, 3T3-L1 adipocytes, calcein-AM fluorescence, 48 h, basal, profiling panel (AID 1163); conditions: 3T3-L1 adipocytes viability, higher = more signal; note: test concentration not given here
[3] = compound effects on hepatocellular carcinoma cell viability – HepG2, calcein-AM fluorescence, 48 h, basal, profiling panel (AID 1164); conditions: higher = more signal; note: test concentration not given here
[4] = compound effects on multiple myeloma cell viability – MM1S, calcein-AM fluorescence, 48 h, basal, profiling panel (AID 1165); conditions: higher = more signal; note: test concentration not given here
[5] = calcein-AM signal in unstimulated myeloma cells – cell-based, calcein-AM fluorescence, 48 h, PK04 Diversity Set, profiling panel (AID 1166); conditions: RPMI8226 myeloma viability, higher = more signal;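 note: cells grown under basal conditions without added stimulus; test concentration not given here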
[6] = JC-1 mitochondrial signal, unstimulated HepG2 cells – cell-based, JC-1 fluorescence, 24 h, 100 nL compound, profiling panel (AID 1167); conditions: HepG2 mitochondrial potential, higher = more signal; note: test concentration not given here
[7] = JC-1 mitochondrial signal, unstimulated adipocytes – cell-based, JC-1 fluorescence, 3T3-L1 adipocytes, 24 h, 100 nL compound, profiling panel (AID 1168); conditions: JC-1 mitochondrial fluorescence, higher = more signal, called active from +8 up or from −8 down; note: test concentration not given here
[8] = JC-1 mitochondrial signal, unstimulated myeloma cells – cell-based, JC-1 fluorescence, RPMI8226, 24 h, 100 nL compound, profiling panel (AID 1169); conditions: JC-1 mitochondrial potential fluorescence, higher = more signal; note: test concentration not given here
[9] = JC-1 mitochondrial signal, unstimulated MM1S myeloma – cell-based, JC-1 fluorescence, 24 h, 100 nL compound, profiling panel (AID 1170); conditions: MM1S mitochondrial potential, higher = more signal; note: test concentration not given here
[10] = resazurin metabolic signal in A549 cells – cell-based, resazurin fluorescence, 24 h, PK04 Diversity Set, profiling panel (AID 1171); conditions: A549 viability, higher = more signal, called active from +8 up or from −8 down; note: test concentration not given here
[11] = resazurin metabolic signal in HepG2 cells – cell-based, resazurin fluorescence, 24 h, PK04 Diversity Set, profiling panel (AID 1172); conditions: HepG2 viability, higher = more signal; note: test concentration not given here
[12] = budding yeast growth changes without added modifier – OD600, strain BY4716, 24 h, basal condition, primary screen (AID 1173); conditions: S. cerevisiae BY4716 growth, OD600, 24 h; higher = more signal, called active from +8 up or from −8 down
[13] = viability profiling in MM1S myeloma cells – cell-based, resazurin fluorescence, basal, 24 h, PK04 Diversity Set, profiling panel (AID 1174); conditions: higher = more signal, called active from +8 up or from −8 down; note: test concentration not given here
[14] = target: Dihydroorotate dehydrogenase (quinone), mitochondrial (Plasmodium falciparum (isolate 3D7)) (UniProt Q08210); assay: inhibition of P. falciparum DHODH – biochemical, C-terminal His tag, absorbance 600 nm, primary screen (AID 1175); conditions: PfDHODH enzyme, DCIP absorbance 600 nm; higher = more signal, called active from +8 up or from −8 down;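 note: recombinant parasite enzyme with a five histidine tag at its C terminus; test concentration not given here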
Dihydroorotate dehydrogenase (quinone), mitochondrial (Plasmodium falciparum (isolate 3D7)), sequence (Q08210 whole entry, looked up): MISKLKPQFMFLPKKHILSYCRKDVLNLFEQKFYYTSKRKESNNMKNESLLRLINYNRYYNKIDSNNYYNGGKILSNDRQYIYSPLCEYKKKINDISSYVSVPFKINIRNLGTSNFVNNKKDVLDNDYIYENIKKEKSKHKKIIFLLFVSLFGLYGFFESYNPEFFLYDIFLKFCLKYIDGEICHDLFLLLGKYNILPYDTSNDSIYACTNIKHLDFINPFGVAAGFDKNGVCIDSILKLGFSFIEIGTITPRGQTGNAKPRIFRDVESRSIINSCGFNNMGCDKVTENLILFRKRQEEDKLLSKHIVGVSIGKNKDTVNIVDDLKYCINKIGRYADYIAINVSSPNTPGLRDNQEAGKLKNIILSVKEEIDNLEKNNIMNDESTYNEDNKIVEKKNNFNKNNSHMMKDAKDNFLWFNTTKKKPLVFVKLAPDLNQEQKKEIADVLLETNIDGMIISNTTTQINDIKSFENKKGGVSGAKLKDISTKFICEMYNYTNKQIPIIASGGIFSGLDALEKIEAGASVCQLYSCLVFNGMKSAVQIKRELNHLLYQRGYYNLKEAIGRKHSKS

[15] = inhibition of PAO1 biofilm formation – strain PAO1, LB-PBS medium, absorbance 600 nm, primary screen (AID 1176); note: test concentration not given here; conditions: P. aeruginosa PAO1 growth/biofilm, A600, 12 h; higher = more signal
[16] = growth modulation of vineyard yeast isolate – strain RM11-1a, OD600, basal, 24 h, primary screen (AID 1177);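 note: cultures grown under basal conditions with no added stressor; test concentration not given here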; conditions: S. cerevisiae RM11-1a growth, OD600, 24 h; higher = more signal, called active from +8 up or from −8 down
[17] = growth of efflux-deficient E. coli DRC39 – strain DRC39, OD650, 24 h, E. coli filamentation inducers, primary screen (AID 1178);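 note: growth measured as culture turbidity by optical density at 650 nm; test concentration not given here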; conditions: E. coli DRC39 acrAB, higher = more signal, called active from +8 up or from −8 down
[18] = growth of efflux-deficient E. coli DRC39 – strain DRC39, OD650, 48 h, E. coli filamentation inducers, primary screen (AID 1179);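 note: screen aims at cell division blockers that make cells filament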; conditions: E. coli DRC39 delta-acrAB growth, higher = more signal, called active from +8 up or from −8 down
[19] = viability profiling in RPMI8226 myeloma cells – cell-based, resazurin fluorescence, basal, 24 h, PK04 Diversity Set, profiling panel (AID 1180); conditions: higher = more signal;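 note: RPMI8826 multiple myeloma cell line at 5000 cells per well; test concentration not given here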
[20] = target: E3 ubiquitin-protein ligase XIAP (Homo sapiens) (UniProt P98170); assay: small molecules binding XIAP protein – biophysical, small-molecule microarray, fluorescence 635 nm, primary screen (AID 1181); conditions: higher = more signal;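 note: score merges 667 nm emission and signal to noise over triplicate slides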
E3 ubiquitin-protein ligase XIAP (Homo sapiens), sequence (P98170 whole entry, looked up): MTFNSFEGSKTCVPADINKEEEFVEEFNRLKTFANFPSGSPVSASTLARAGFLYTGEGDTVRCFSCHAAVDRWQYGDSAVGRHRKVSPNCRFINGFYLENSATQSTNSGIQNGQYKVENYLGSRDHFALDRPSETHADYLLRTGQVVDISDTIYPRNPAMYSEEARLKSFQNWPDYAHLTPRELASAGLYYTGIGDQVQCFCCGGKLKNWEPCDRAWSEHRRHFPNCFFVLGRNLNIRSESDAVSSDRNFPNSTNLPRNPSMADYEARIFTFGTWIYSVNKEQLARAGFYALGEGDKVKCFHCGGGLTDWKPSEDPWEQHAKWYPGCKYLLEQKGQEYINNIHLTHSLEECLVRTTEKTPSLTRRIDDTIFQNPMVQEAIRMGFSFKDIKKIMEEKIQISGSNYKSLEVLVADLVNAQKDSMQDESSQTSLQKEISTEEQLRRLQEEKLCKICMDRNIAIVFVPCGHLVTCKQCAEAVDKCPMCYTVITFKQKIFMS

SMILES: O=C(NCC(F)(F)F)[C@@H]1c2ccccc2C(=O)N(Cc2ccccc2)[C@H]1c1ccc(CO)cc1
- z-score [1]: 1.73
- z-score [2]: 0.402
- z-score [3]: 1.34
- z-score [4]: 0.356
- z-score [5]: -0.407
- z-score [6]: 2.14
- z-score [7]: 1.2 (inactive)
- z-score [8]: 0.0511
- z-score [9]: -0.657
- z-score [10]: 0.176 (inactive)
- z-score [11]: -0.699
- z-score [12]: -0.0657 (inactive)
- z-score [13]: -0.294 (inactive)
- composite z-score [14]: -1.09 (inactive)
- z-score [15]: -0.0654 (inactive)
- z-score [16]: 0.0566 (inactive)
- z-score [17]: 0.126 (inactive)
- z-score [18]: 0.606 (inactive)
- z-score [19]: 0.368
- composite z-score [20]: -0.239

SMILES: [N-]=[N+]=NCc1ccccc1C[C@@]1(C(=O)NCc2ccccc2)N=C(c2ccc(OCCCO)cc2)O[C@@H]1c1ccccc1CN=[N+]=[N-]
- z-score [1]: -0.293
- z-score [2]: -0.0193
- z-score [3]: 0.236
- z-score [4]: -0.645
- z-score [5]: -1.13
- z-score [6]: 0.0212
- z-score [7]: -0.835 (inactive)
- z-score [8]: -0.66
- z-score [9]: -1.32
- z-score [10]: 1.01 (inactive)
- z-score [11]: -0.594
- z-score [12]: 0.548 (inactive)
- z-score [13]: -0.709 (inactive)
- composite z-score [14]: -0.067 (inactive)
- z-score [15]: 1.74 (inactive)
- z-score [16]: 1.28 (inactive)
- z-score [17]: 0.561 (inactive)
- z-score [18]: 0.678 (inactive)
- z-score [19]: -0.538
- composite z-score [20]: -0.174

SMILES: O=C(NCc1ccccc1)[C@@H]1c2ccccc2C(=O)N(C2CCCCC2)[C@H]1c1ccc(CO)cc1
- z-score [1]: 1.53
- z-score [2]: -0.116
- z-score [3]: 1.54
- z-score [4]: 0.499
- z-score [5]: -0.0572
- z-score [6]: 2.46
- z-score [7]: 0.401 (inactive)
- z-score [8]: 0.739
- z-score [9]: -0.531
- z-score [10]: -0.222 (inactive)
- z-score [11]: -0.178
- z-score [12]: 0.0854 (inactive)
- z-score [13]: -0.765 (inactive)
- composite z-score [14]: 0.0557 (inactive)
- z-score [15]: 0.0993 (inactive)
- z-score [16]: 0.138 (inactive)
- z-score [17]: 0.0692 (inactive)
- z-score [18]: 0.268 (inactive)
- z-score [19]: -1.7
- composite z-score [20]: 0.117

SMILES: O=C(NCc1ccccc1)[C@@H]1c2ccccc2C(=O)N(Cc2cc(F)cc(C(F)(F)F)c2)[C@H]1c1ccc(CO)cc1
- z-score [1]: 1.5
- z-score [2]: -0.115
- z-score [3]: 1.37
- z-score [4]: 0.105
- z-score [5]: -0.161
- z-score [6]: 1.88
- z-score [7]: 0.079 (inactive)
- z-score [8]: 0.79
- z-score [9]: -0.511
- z-score [10]: -0.811 (inactive)
- z-score [11]: -0.745
- z-score [12]: -0.633 (inactive)
- z-score [13]: -0.569 (inactive)
- composite z-score [14]: 0.131 (inactive)
- z-score [15]: 0.472 (inactive)
- z-score [16]: -0.517 (inactive)
- z-score [17]: 0.771 (inactive)
- z-score [18]: 0.675 (inactive)
- z-score [19]: 0.127
- composite z-score [20]: -0.0207

SMILES: C=CCOC(=O)[C@@H]1[C@H]2C(=O)O[C@H](c3ccccc3)[C@H](c3ccccc3)N2[C@H](c2ccc(OCCOC(=O)[C@H]3C[C@H]4C(=O)N[C@@H](Cc5ccccc5)C(=O)N4[C@H]3c3ccc(O)cc3)cc2)[C@@]12C(=O)Nc1ccc(I)cc12
- z-score [1]: -0.688
- z-score [2]: -0.724
- z-score [3]: -0.0809
- z-score [4]: -3.46
- z-score [5]: -2.98
- z-score [6]: -0.638
- z-score [7]: 1.43 (inactive)
- z-score [8]: -0.609
- z-score [9]: -1.4
- z-score [10]: -0.0596 (inactive)
- z-score [11]: -0.0291
- z-score [12]: -0.149 (inactive)
- z-score [13]: -1.98 (inactive)
- composite z-score [14]: -8.55 (active)
- z-score [15]: 0.932 (inactive)
- z-score [16]: 2.52 (inactive)
- z-score [17]: -1.52 (inactive)
- z-score [18]: -1.06 (inactive)
- z-score [19]: -1.01
- composite z-score [20]: -0.187

SMILES: COCC1=C([C@H](O)CCc2ccccc2)[C@H](CO)[C@@H]2C(=O)N(Cc3ccccc3)C(=O)[C@@H]2C1
- z-score [1]: 0.883
- z-score [2]: 0.709
- z-score [3]: 0.984
- z-score [4]: 0.418
- z-score [5]: 0.438
- z-score [6]: 0.592
- z-score [7]: 0.424 (inactive)
- z-score [8]: 0.469
- z-score [9]: -1.37
- z-score [10]: 0.859 (inactive)
- z-score [11]: -0.062
- z-score [12]: -1.55 (inactive)
- z-score [13]: 0.0871 (inactive)
- composite z-score [14]: -1.91 (inactive)
- z-score [15]: -0.295 (inactive)
- z-score [16]: 0.723 (inactive)
- z-score [17]: 1.09 (inactive)
- z-score [18]: 0.738 (inactive)
- z-score [19]: 0.449
- composite z-score [20]: -0.031

SMILES: C[C@]1(C(=O)NCC(F)(F)F)c2ccccc2C(=O)N(Cc2cc(F)cc(C(F)(F)F)c2)[C@H]1c1ccc(CO)cc1
- z-score [1]: -0.493
- z-score [2]: 1.63
- z-score [3]: -0.357
- z-score [4]: -0.74
- z-score [5]: -0.308
- z-score [6]: 0.951
- z-score [7]: -0.449 (inactive)
- z-score [8]: -0.494
- z-score [9]: 0.206
- z-score [10]: -0.557 (inactive)
- z-score [11]: 0.378
- z-score [12]: -0.459 (inactive)
- z-score [13]: -0.191 (inactive)
- composite z-score [14]: -0.191 (inactive)
- z-score [15]: 1.32 (inactive)
- z-score [16]: -0.401 (inactive)
- z-score [17]: -0.0567 (inactive)
- z-score [18]: -0.376 (inactive)
- z-score [19]: 0.532
- composite z-score [20]: -0.0884
